Reference: PubChem BioAssay (NCI)
About 83,000 compounds went through this panel and 20% of them were active in at least one assay; those are over-represented in the sample as a whole.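 Step 1: grow cells in 96-well plates. Step 2: add test compound at a single concentration. Step 3: incubate 48 h. Step 4: record percent growth.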 A number with no mark means an inactive call. Calls of active or inactive are those of the source. The calls were made as follows: active = growth percent below 10; inactive = the rest.

Columns and labels:
Assay in all cases: NCI-60 one-dose screen, 48 h (100 = growth as untreated, 0 = no growth, -100 = all killed)
Conditions in all cases: 10 µM unless noted
[1] = tested on: DU-145 prostate
[2] = tested on: K-562 leukemia
[3] = tested on: MALME-3M melanoma
[4] = tested on: MDA-MB-231 breast
[5] = tested on: RXF 393 renal
[6] = tested on: SF-268 CNS
[7] = tested on: SF-295 CNS
[8] = tested on: SF-539 CNS
[9] = tested on: UACC-257 melanoma
[10] = tested on: M14 melanoma
[11] = tested on: HCT-15 colon
[12] = tested on: HT29 colon
[13] = tested on: SNB-19 CNS
[14] = tested on: U251 CNS
[15] = tested on: PC-3 prostate
[16] = tested on: SK-MEL-5 melanoma
[17] = tested on: UACC-62 melanoma
[18] = tested on: LOX IMVI melanoma
[19] = tested on: SK-MEL-28 melanoma

| Structure (SMILES) | growth [1] | growth [2] | growth [3] | growth [4] | growth [5] | growth [6] | growth [7] | growth [8] | growth [9] | growth [10] | growth [11] | growth [12] | growth [13] | growth [14] | growth [15] | growth [16] | growth [17] | growth [18] | growth [19] |
| --- | --- | --- | --- | --- | --- | --- | --- | --- | --- | --- | --- | --- | --- | --- | --- | --- | --- | --- | --- |
| Nc1nc(Nc2ccccc2)c2ncn(Cc3ccc4c(c3)OCO4)c2n1 | 80.9% | 15.7% | 53% | 44% | 52.8% | 62.8% | 43.6% | 46% | 72.9% | 16.3% | 23.1% | 20.6% | 54.4% | 49.5% | 58.4% | 21.4% | 41.3% | 48% | 63.5% |
| Cc1ccc(S(=O)(=O)NCCCNc2nccc(-c3c(-c4cccc(F)c4)nc4occn34)n2)cc1 | 73.8% | 36.7% | 64.6% | 64% | 77.7% | 61.6% | 100% | 95.1% | 91.5% | 57% | 73.4% | 27.8% | 90.7% | 70.6% | 44.3% | 67.2% | 58.6% | 57.9% | 95.9% |
| O=C(Oc1ccc(Cl)cc1[N+](=O)[O-])Oc1ccc(Cl)cc1[N+](=O)[O-] | 116% | 90.2% | 135% | 126% | 124% | 105% | 119% | 109% | 107% | 109% | 106% | 107% |  | 99% | 88.5% | 120% | 113% | 111% | 106% |
| Clc1ccc(N2CCN(CCCN3CCN(c4cccc(Cl)c4)CC3)CC2)cc1 | 79.7% | 38.8% | 52.8% | 50.6% | 41% | 79.2% | 51.7% | 56.4% | 37.4% | 44.1% | 40.2% | 34.7% | 63.3% | 55.2% | 45.3% | 1.8% (active) | 58.9% | 48.4% | 84.6% |
| C=C(C)[C@@H]1CC[C@]2(C)[C@H](CC[C@@H]3[C@@H]([C@@](C)(O)CCC=C(C)C)CC[C@]32C)[C@@]1(C)CCC(=O)O | 7.93% [100 µM] (active) | 11.6% [100 µM] | -39.6% [100 µM] (active) | -39.5% [100 µM] (active) | -69.2% [100 µM] (active) | -17.9% [100 µM] (active) | -59.9% [100 µM] (active) | -85.7% [100 µM] (active) | 28.9% [100 µM] | 2.42% [100 µM] (active) | -15.9% [100 µM] (active) | 2.65% [100 µM] (active) | -32.8% [100 µM] (active) | -16.7% [100 µM] (active) | 5.99% [100 µM] (active) | -88.2% [100 µM] (active) | -75.3% [100 µM] (active) | -100% [100 µM] (active) | -83% [100 µM] (active) |
| CCOC(=O)C(=Cc1ccccc1[N+](=O)[O-])C(=O)OCC | -51.5% (active) | 0.762% (active) | 67.3% | 9.18% (active) | 0.0546% (active) | 13.3% | 95.5% | -15.5% (active) | 42% | 25.2% | 5.68% (active) | 11.4% |  | 23.4% | 47% | 20.4% | 32.3% |  | 33.7% |
| O=[N+]([O-])c1cccc(/C=C/c2ccc3ccccc3n2)c1 | 71.4% | 94.7% | 68.5% | 45.7% | 62.1% | 72.9% | 53.2% | 78.1% | 74.8% | 82.3% | 82.5% | 76.5% | 64.1% | 72.2% | 77.8% | 82% | 82.9% | 70.5% | 87.3% |
| O=C(O)c1cn(C2CC2)c2cc(N3CCN(Cc4c(O)ccc5ccccc45)CC3)c(F)cc2c1=O | 3.75% (active) | 58.4% | 10.9% | 43.6% | -29.2% (active) | 47.1% | 39.3% | -17.7% (active) | 35.1% | 47.6% | 5.61% (active) | -46.7% (active) | 83.1% | 37.5% | 36.1% | 58.4% | 38.8% | 37.1% | 27.8% |
